# doi:10.1101/2024.03.05.583629
# Molecular target: pT7_6His-AlfaTag-HOXD13 (human, UniProt P35453 263-343)
# Assay: PADIT-seq
# Conditions: dsDNA, one strand shown
# Sequence of pT7_6His-AlfaTag-HOXD13 (P35453 263-343): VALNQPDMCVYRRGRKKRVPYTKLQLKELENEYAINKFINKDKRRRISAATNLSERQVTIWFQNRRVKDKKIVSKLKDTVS
row,Sequence,binding signal [log2FC]
1,CTCGAGGATATCAAGATCTGGCCTCGGCATTTTAACAGGAACCTCTAGCTAGCCGACTCACTATAGGGATAATCGCCCTGAGCAAAGACC,2.07 ± 0.0923
2,CTCGAGGATATCAAGATCTGGCCTCGGCCCCGTAAAAGGAACCTCTAGCTAGCCGACTCACTATAGGGATAATCGCCCTGAGCAAAGACC,2.52 ± 0.0899
3,CTCGAGGATATCAAGATCTGGCCTCGGCGCGCATGCGGGAACCTCTAGCTAGCCGACTCACTATAGGGATAATCGCCCTGAGCAAAGACC,-0.957 ± 0.123
4,CTCGAGGATATCAAGATCTGGCCTCGGCTAAGTAAAAGGAACCTCTAGCTAGCCGACTCACTATAGGGATAATCGCCCTGAGCAAAGACC,0.166 ± 0.108
5,CTCGAGGATATCAAGATCTGGCCTCGGCCTTTTACAGGGAACCTCTAGCTAGCCGACTCACTATAGGGATAATCGCCCTGAGCAAAGACC,2.83 ± 0.0828
6,CTCGAGGATATCAAGATCTGGCCTCGGCATTTTATCGGGAACCTCTAGCTAGCCGACTCACTATAGGGATAATCGCCCTGAGCAAAGACC,1.85 ± 0.0758
7,CTCGAGGATATCAAGATCTGGCCTCGGCCTTTTATAGGGAACCTCTAGCTAGCCGACTCACTATAGGGATAATCGCCCTGAGCAAAGACC,3.21 ± 0.0791
8,CTCGAGGATATCAAGATCTGGCCTCGGCGAGCTAAAAGGAACCTCTAGCTAGCCGACTCACTATAGGGATAATCGCCCTGAGCAAAGACC,-0.842 ± 0.11
9,CTCGAGGATATCAAGATCTGGCCTCGGCATTTTAGTTGGAACCTCTAGCTAGCCGACTCACTATAGGGATAATCGCCCTGAGCAAAGACC,0.276 ± 0.112
10,CTCGAGGATATCAAGATCTGGCCTCGGCGAGGTAAAAGGAACCTCTAGCTAGCCGACTCACTATAGGGATAATCGCCCTGAGCAAAGACC,-0.51 ± 0.0909
11,CTCGAGGATATCAAGATCTGGCCTCGGCTGTCTAAAAGGAACCTCTAGCTAGCCGACTCACTATAGGGATAATCGCCCTGAGCAAAGACC,-0.572 ± 0.102
12,CTCGAGGATATCAAGATCTGGCCTCGGCTGTCCACGCGGAACCTCTAGCTAGCCGACTCACTATAGGGATAATCGCCCTGAGCAAAGACC,-0.737 ± 0.124
13,CTCGAGGATATCAAGATCTGGCCTCGGCAATTGGGCGGGAACCTCTAGCTAGCCGACTCACTATAGGGATAATCGCCCTGAGCAAAGACC,-0.563 ± 0.097
